Test results from PubChem BioAssay (EPA / NIEHS).
Values joined by “and” are separate entries in the source; they are usually repeats but may differ in a detail not shown here. Identical values can stand only once. The source holds several records for some structures; these can differ, active in one and inactive in another. Active and inactive are the calls of the source. Rule for the calls: active = hit-call score of the fitted dose curve at least 0.9, where 1 is the maximum; inactive = score below 0.9.

Key:
[1] = target: Bile acid receptor (Homo sapiens) (UniProt Q96RI1); assay: ATG_IR1_CIS: Attagene CIS-FACTORIAL HepG2 Assay for human Nuclear Receptor Subfamily 1 Group H Member 4 (NR1H4), IR1 submotif (AID 2282946); details: IR1 reporter transcription, actives raise or lower the signal
How it was run: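 Readout: reporter transcript levels by RT-PCR with fluorescent capillary electrophoresis, from HepG2 cells transiently transfected with multiplexed cis-regulated reporters and dosed 24 h. Gain- or loss-of-signal fitted versus DMSO negative control.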

[2] = ATG_GRE_CIS: Attagene CIS-FACTORIAL HepG2 Assay for human Glucocorticoid Response Elements (GRE) (AID 2282947); details: HepG2 GRE cis-reporter, Attagene multiplex mRNA; actives raise or lower the signal
How it was run: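 Cells (HepG2) bearing transfected cis-promoter reporter transcription units were treated with chemical for 24 hours. Reporter mRNA was measured via RT-PCR with capillary electrophoresis, and activity was fitted in both directions relative to DMSO.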

[3] = ATG_ISRE_CIS: Attagene CIS-FACTORIAL HepG2 Assay for human Interferon Regulatory Factor 1 (IRF1) binding to an Interferon-Stimulated Response Element (ISRE) (AID 2282948); details: HepG2 ISRE cis-reporter (Attagene), mRNA transcription readout; actives raise or lower the signal
How it was run: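 Signal reflects induction or loss of ISRE-linked reporter mRNA in transiently transfected HepG2 cells after a 24 h treatment, detected by fluorescent RT-PCR fragments on capillary electrophoresis and normalised to DMSO.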

[4] = ATG_M_32_CIS: Attagene CIS-FACTORIAL HepG2 Assay for M32 Transcription Factor (Internal Marker) (AID 2282949); details: HepG2 Attagene cis-factorial M32 reporter, mRNA; actives raise or lower the signal;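 note: background control marker of the multiplexed CIS panel rather than a real target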
How it was run: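 HepG2 transfectants (cis-regulated reporter transcription units) dosed 24 h. Reporter mRNA by RT-PCR plus CE, analysed as gain or loss relative to DMSO.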

[5] = ATG_M_06_CIS: Attagene CIS-FACTORIAL HepG2 Assay for M06 Transcription Factor (Internal Marker) (AID 2282950); details: HepG2 Attagene CIS-FACTORIAL M06 internal marker reporter; actives raise or lower the signal
How it was run: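 Cells (HepG2, transiently carrying cis-driven reporter units) receive chemical for 24 h before RNA isolation. Reporter cDNA is PCR-amplified, FAM-labelled by primer extension, HpaI-digested and sized on a capillary analyser.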

[6] = target: Hypoxia-inducible factor 1-alpha (Homo sapiens) (UniProt Q16665); assay: ATG_HIF1a_CIS: Attagene CIS-FACTORIAL HepG2 Assay for human Hypoxia Inducible Factor 1 (HIF1A) (AID 2282951); details: HepG2 Attagene cis-factorial HIF1a reporter transcription; actives raise or lower the signal
How it was run: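 Endogenous-TF cis reporter readout, human HepG2 cells, 24 h incubation; mRNA detected via RT-PCR and capillary electrophoresis fluorescence; DMSO-normalised bidirectional fitting.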

[7] = target: Hepatocyte nuclear factor 6 (Homo sapiens) (UniProt Q9UBC0); assay: ATG_HNF6_CIS: Attagene CIS-FACTORIAL HepG2 Assay for human Hepatocyte Nuclear Factor 6 (HNF6) (AID 2282952); details: HepG2 Attagene cis-factorial HNF6 reporter transcription; actives raise or lower the signal
How it was run: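 Readout: fluorescent reporter-transcript fragments resolved by capillary electrophoresis after RT-PCR, reflecting endogenous factor activity in transfected HepG2. Exposure 24 h. Gain or loss of signal fitted bidirectionally against DMSO.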

[8] = target: Heat shock factor protein 1 (Homo sapiens) (UniProt Q00613); assay: ATG_HSE_CIS: Attagene CIS-FACTORIAL HepG2 Assay for human Heat Shock Transcription Factor 1 (HSE) (AID 2282953); details: HepG2 HSE cis-reporter, Attagene RNA transcription; actives raise or lower the signal
How it was run: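 Liver-derived HepG2 cells carry transiently introduced multiple reporter units governed by cis promoters. Reporter RNA measured 24 h post-dose through reverse transcription, PCR amplification, fluorescent labelling and capillary electrophoresis, normalised to DMSO.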

[9] = ATG_MRE_CIS: Attagene CIS-FACTORIAL HepG2 Assay for human Metal Responsive Element (MRE) (AID 2282954); details: HepG2 MRE cis-reporter transcription, Attagene multiplex; actives raise or lower the signal
How it was run: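 Cells were transfected with cis-promoter reporter transcription units, then dosed for 24 h. RNA was reverse-transcribed, amplified, fluorescently labelled and resolved by capillary electrophoresis, and activity was fitted in both directions relative to DMSO.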

[10] = ATG_PBREM_CIS: Attagene CIS-FACTORIAL HepG2 Assay for human Phenobarbital-responsive Enhancer Module (PBREM) (AID 2282955); details: HepG2 PBREM cis-reporter, Attagene multiplexed transcription; actives raise or lower the signal
How it was run: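 Readout: reporter mRNA, fluorescent RT-PCR fragments separated by capillary electrophoresis. System: HepG2 transiently transfected with cis-regulated reporter units. Exposure: 24 h. Analysis: bidirectional, DMSO baseline.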

[11] = target: Paired box protein Pax-6 (Homo sapiens) (UniProt P26367); assay: ATG_Pax6_CIS: Attagene CIS-FACTORIAL HepG2 Assay for human Paired Box 6 (PAX6) (AID 2282956); details: HepG2 CIS-FACTORIAL PAX6 reporter transcription, RNA readout; actives raise or lower the signal
How it was run: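 Values derive from bidirectional curve fitting of reporter mRNA signal relative to DMSO. HepG2 cells bearing transfected cis-regulated MRTUs were exposed for 24 h; transcripts were read by RT-PCR and capillary electrophoresis.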

[12] = ATG_PXRE_CIS: Attagene CIS-FACTORIAL HepG2 Assay for human Pregnane X Receptor Element (PXRE) (AID 2282957); details: HepG2 Attagene CIS-FACTORIAL PXRE reporter, mRNA; actives raise or lower the signal
How it was run: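 Read-out: fluorescence of reporter-specific RT-PCR products resolved by capillary electrophoresis, fitted bidirectionally relative to DMSO. Human HepG2 liver cells carried transfected cis-promoter reporter units and were exposed to chemicals for 24 h.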

[13] = ATG_RORE_CIS: Attagene CIS-FACTORIAL HepG2 Assay for human RAR-related Orphan Receptor Element (RORE) (AID 2282959); details: HepG2 Attagene cis-factorial RORE reporter, mRNA; actives raise or lower the signal
How it was run: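 Measured here: transcript induction of a cis-regulated reporter in HepG2 cells transiently transfected via FuGene 6. After 24 h, RNA was processed by RT-PCR and fluorescent capillary electrophoresis; DMSO defined baseline activity.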

[14] = target: Transcription factor Sp1 (Homo sapiens) (UniProt P08047); assay: ATG_Sp1_CIS: Attagene CIS-FACTORIAL HepG2 Assay for human Specificity Protein 1 (Sp1) (AID 2282961); details: HepG2 Sp1 cis-reporter transcription, actives raise or lower the signal
How it was run: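 After transient transfection of HepG2 cells with cis-promoter reporter units and 24 h chemical treatment, reporter transcripts were quantified by RT-PCR and capillary electrophoresis fluorescence. Gain- and loss-of-signal fitted against DMSO.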

[15] = ATG_SREBP_CIS: Attagene CIS-FACTORIAL HepG2 Assay for human Sterol Regulatory Element Binding (SREBP) (AID 2282962); details: HepG2 Attagene cis-factorial SREBP reporter, mRNA; actives raise or lower the signal
How it was run: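 Values derive from bidirectional curve fitting with DMSO as baseline. The underlying measurement is reporter mRNA from cis-element-regulated units in transiently transfected HepG2, quantified by RT-PCR and capillary electrophoresis after 24 h exposure.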

[16] = target: Signal transducer and activator of transcription 3 (Homo sapiens) (UniProt P40763); assay: ATG_STAT3_CIS: Attagene CIS-FACTORIAL HepG2 Assay for human Signal Transducer and Activator of Transcription 3 (STAT3) (AID 2282963); details: HepG2, Attagene cis-factorial STAT3 reporter transcription; actives raise or lower the signal
How it was run: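 HepG2, MRTU-transfected, 24 h dosing. RNA → RT → PCR → FAM label → HpaI → CE. Bidirectional fit vs DMSO.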

[17] = ATG_TA_CIS: Attagene CIS-FACTORIAL HepG2 Assay for human TA Basal Promoter (AID 2282964); details: HepG2 Attagene CIS-factorial TA basal promoter reporter; actives raise or lower the signal
How it was run: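 Background internal-marker endpoint from a 52-component HepG2 cis-reporter panel. Cells treated 24 h; reporter transcripts quantified via RT-PCR and CE fluorescence against DMSO baseline.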

[18] = ATG_PPRE_CIS: Attagene CIS-FACTORIAL HepG2 Assay for human Peroxisome Proliferator-activated Response Element (PPRE) (AID 2282958); details: HepG2 PPRE cis-element reporter, Attagene transcription factor profiling; actives raise or lower the signal
How it was run: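 After human HepG2 hepatoma cells were transiently transfected with cis-promoter reporter constructs, they were exposed to test chemicals for 24 hours. Reporter RNA was then reverse-transcribed, PCR-amplified, FAM-labeled, HpaI-digested and quantified by capillary electrophoresis.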

[19] = ATG_Sox_CIS: Attagene CIS-FACTORIAL HepG2 Assay for human SRY-box transcription factor (SOX) (AID 2282960); details: HepG2 Attagene cis-factorial SOX reporter, mRNA; actives raise or lower the signal
How it was run: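 Using transiently transfected HepG2 cells, reporter transcription driven by cis elements was assessed 24 h after dosing. Signal was fluorescence of capillary-separated RT-PCR products, with DMSO defining baseline activity.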

[20] = ATG_TCF_b_cat_CIS: Attagene CIS-FACTORIAL HepG2 Assay for human T-Cell-Factor with beta-catenin (TCF/b-cat) (AID 2282965); details: HepG2 TCF/beta-catenin cis-reporter transcription, actives raise or lower the signal
How it was run: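 In this cis-format system, transfected HepG2 cells report endogenous transcription factor activity. Readout after 24 h exposure is reporter transcript abundance from RT-PCR and capillary electrophoresis, analysed for gain or loss of signal versus DMSO.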

Measured: AC50

Chain of Hypoxia-inducible factor 1-alpha (Homo sapiens) (Q16665 whole entry, looked up): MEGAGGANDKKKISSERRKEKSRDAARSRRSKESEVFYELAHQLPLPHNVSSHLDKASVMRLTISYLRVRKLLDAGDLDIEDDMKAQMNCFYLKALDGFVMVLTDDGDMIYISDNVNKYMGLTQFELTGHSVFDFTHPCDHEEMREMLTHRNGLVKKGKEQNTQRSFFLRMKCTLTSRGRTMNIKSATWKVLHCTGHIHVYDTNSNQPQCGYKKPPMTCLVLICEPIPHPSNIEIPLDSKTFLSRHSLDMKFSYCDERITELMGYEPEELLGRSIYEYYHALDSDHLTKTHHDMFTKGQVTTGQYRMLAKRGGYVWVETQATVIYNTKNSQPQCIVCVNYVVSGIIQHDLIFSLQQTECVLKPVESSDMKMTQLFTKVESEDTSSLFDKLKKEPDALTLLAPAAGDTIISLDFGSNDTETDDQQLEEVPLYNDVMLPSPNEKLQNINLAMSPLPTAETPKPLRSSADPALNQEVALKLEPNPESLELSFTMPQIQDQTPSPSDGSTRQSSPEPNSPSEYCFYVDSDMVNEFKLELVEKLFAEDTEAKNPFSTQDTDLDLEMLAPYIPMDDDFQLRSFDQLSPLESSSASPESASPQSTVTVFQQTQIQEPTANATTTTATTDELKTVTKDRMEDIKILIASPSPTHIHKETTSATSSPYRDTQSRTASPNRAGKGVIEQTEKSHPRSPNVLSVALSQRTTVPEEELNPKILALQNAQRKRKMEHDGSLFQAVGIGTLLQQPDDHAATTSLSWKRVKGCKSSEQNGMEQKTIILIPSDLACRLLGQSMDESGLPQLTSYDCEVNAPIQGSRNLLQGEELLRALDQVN
Chain of Bile acid receptor (Homo sapiens) (Q96RI1 whole entry, looked up): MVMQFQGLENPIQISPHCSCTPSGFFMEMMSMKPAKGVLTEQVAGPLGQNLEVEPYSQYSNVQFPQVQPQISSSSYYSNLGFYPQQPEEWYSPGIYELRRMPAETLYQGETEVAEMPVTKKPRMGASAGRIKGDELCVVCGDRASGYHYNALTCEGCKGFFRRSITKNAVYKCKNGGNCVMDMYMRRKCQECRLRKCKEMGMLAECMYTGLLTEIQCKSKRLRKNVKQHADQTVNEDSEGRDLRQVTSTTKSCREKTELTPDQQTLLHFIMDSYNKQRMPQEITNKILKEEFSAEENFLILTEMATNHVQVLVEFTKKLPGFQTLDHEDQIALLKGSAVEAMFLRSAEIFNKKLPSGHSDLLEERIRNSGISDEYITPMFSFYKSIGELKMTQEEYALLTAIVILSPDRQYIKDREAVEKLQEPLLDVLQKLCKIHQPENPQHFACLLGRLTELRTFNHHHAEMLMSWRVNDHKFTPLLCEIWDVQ
Chain of Heat shock factor protein 1 (Homo sapiens) (Q00613 whole entry, looked up): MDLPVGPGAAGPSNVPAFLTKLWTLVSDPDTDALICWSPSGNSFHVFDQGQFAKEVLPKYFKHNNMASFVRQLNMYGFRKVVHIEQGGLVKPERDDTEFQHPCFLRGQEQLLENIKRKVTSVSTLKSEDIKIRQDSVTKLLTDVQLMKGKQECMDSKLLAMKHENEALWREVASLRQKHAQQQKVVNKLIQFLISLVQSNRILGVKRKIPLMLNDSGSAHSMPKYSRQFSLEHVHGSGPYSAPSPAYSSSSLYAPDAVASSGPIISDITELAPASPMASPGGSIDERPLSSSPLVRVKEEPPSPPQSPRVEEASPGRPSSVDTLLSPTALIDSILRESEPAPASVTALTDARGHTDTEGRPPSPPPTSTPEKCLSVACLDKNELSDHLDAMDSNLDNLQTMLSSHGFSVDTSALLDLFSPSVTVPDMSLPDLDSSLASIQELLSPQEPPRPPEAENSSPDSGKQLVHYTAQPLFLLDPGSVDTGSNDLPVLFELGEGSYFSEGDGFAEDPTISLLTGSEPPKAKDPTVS
Chain of Paired box protein Pax-6 (Homo sapiens) (P26367 whole entry, looked up): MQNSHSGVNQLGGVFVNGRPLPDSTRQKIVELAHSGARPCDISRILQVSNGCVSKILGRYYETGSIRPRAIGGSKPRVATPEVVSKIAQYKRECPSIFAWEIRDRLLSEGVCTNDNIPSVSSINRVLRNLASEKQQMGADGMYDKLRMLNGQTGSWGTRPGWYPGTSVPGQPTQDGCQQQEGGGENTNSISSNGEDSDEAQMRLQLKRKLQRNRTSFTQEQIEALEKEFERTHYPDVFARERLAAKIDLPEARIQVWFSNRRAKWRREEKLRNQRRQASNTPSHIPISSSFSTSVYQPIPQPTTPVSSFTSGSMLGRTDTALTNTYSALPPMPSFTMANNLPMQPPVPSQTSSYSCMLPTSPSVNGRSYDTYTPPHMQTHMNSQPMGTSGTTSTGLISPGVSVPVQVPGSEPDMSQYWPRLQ
Chain of Transcription factor Sp1 (Homo sapiens) (P08047 whole entry, looked up): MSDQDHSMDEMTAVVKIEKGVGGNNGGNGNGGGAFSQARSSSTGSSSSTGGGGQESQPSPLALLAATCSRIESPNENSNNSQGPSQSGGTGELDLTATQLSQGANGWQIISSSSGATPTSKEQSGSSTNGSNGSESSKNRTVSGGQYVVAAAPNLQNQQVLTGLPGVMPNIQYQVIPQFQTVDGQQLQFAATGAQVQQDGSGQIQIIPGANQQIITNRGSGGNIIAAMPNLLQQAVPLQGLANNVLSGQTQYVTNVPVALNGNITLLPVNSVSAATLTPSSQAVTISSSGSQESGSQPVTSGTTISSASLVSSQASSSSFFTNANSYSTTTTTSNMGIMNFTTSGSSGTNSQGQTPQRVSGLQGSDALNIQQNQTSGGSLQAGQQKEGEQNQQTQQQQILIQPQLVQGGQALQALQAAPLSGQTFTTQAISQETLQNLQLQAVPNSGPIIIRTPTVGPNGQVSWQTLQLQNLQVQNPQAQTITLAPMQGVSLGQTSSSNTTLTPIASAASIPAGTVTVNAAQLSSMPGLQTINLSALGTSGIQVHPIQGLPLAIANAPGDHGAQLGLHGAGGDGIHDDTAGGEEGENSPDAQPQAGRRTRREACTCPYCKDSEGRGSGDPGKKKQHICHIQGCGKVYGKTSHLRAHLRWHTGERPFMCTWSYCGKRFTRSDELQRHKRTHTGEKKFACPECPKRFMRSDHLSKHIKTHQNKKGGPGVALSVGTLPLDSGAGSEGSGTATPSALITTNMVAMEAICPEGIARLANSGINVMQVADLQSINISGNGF
Chain of Hepatocyte nuclear factor 6 (Homo sapiens) (Q9UBC0 whole entry, looked up, the tested form may be a part): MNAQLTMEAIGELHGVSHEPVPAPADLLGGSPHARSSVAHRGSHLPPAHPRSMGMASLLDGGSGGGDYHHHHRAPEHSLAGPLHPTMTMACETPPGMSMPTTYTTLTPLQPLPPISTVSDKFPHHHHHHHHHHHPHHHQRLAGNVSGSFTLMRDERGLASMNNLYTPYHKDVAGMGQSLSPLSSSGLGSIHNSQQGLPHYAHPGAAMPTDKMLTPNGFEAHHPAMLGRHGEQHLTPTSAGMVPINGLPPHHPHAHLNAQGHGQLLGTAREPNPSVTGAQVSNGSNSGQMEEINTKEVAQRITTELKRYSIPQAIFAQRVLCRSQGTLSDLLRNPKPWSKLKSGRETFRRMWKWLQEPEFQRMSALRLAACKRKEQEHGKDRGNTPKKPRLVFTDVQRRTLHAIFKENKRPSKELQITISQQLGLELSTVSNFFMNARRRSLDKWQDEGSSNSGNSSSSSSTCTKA
Chain of Signal transducer and activator of transcription 3 (Homo sapiens) (P40763 whole entry, looked up): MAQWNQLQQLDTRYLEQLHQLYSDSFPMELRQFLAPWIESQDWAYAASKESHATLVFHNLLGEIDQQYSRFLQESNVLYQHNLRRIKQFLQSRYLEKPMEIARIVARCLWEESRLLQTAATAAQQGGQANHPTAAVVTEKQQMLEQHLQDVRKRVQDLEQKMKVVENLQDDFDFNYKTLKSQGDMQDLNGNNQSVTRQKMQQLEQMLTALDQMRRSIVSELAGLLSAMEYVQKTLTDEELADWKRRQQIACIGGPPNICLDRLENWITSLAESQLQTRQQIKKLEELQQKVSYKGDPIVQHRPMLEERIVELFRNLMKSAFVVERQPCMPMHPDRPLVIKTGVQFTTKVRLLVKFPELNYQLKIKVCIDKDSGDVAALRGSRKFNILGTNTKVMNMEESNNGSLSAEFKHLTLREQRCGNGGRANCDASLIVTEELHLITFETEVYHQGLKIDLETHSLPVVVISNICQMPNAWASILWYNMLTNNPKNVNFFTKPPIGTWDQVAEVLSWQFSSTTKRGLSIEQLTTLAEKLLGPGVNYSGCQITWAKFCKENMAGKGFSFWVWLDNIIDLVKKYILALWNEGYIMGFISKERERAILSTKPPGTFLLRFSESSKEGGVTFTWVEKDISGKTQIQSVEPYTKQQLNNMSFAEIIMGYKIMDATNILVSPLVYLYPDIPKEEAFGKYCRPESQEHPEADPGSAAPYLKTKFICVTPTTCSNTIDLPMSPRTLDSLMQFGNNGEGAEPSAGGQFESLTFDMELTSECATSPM

O=C(N[C@H](c1ccccc1)[C@@H]1CN2CCC1CC2)c1c(Cl)ccc(C(F)(F)F)c1Cl
active: [6] 0.207 µM | [12] 458 nM | [15] 5.4 µM
inactive: [1] | [2] | [3] | [4] | [5] | [7] | [8] | [9] | [10] | [11] | [13] | [14] | [16] | [17]

CC(C)(O)c1cnn2c(-c3ccc(F)c(-c4c(F)cccc4C#N)c3)cnc2n1
inactive: [1] | [2] | [3] | [4] | [5] | [7] | [11] | [13] | [14] | [15] | [16]
active: [6] 26.8 µM | [8] 25.8 µM | [9] 1.73 µM | [10] 0.785 µM | [12] 137 nM | [17] 13.1 µM

CN(C)c1ccc(C(=O)c2ccc(N(C)C)cc2)cc1
inactive: [1] | [2] | [4] | [6] | [7] | [8] | [9] | [10] | [11] | [18] | [13] | [19] | [14] | [15] | [16] | [17] | [20]
active: [12] 3720 nM

OCCOCCO
inactive: [1] | [2] | [3] | [4] | [6] | [7] | [9] | [10] | [11] | [12] | [13] | [19] | [14] | [15] | [16] | [17] | [20]

C[C@]12C=CC3=C4CCC(=O)C=C4CC[C@H]3[C@@H]1CC[C@@H]2O
active: [1] 760 nM and 26.7 µM and 26.8 µM | [3] 59.8 µM [middle of 4 runs] | [9] 100 µM and 44.5 µM and 52.5 µM | [11] 34.2 µM | [12] 40.2 µM and 57.3 µM | [13] 20.1 µM | [14] 8.08 µM | [15] 4.15 µM
inactive: [1] | [3] | [4] | [5] | [6] | [7] | [8] | [9] | [10] | [11] | [12] | [13] | [14] | [15] | [16] | [17]

CCC(C)c1ccc(O)cc1 (stereo not given)
inactive: [1] | [2] | [3] | [4] | [6] | [7] | [8] | [10] | [11] | [13] | [19] | [14] | [16] | [17]
active: [9] 82.1 µM | [12] 26500 nM | [15] 163 µM
